PubChem BioAssay AID1159580 (chemical genetic matrix, 2015)
Values joined by “and” are separate entries in the source; they are usually repeats but may differ in a detail not shown here. Equal values may be shown once. The campaign covered roughly 5,500 compounds. About 2,000 (36%) were called active. About 18% were inconclusive and are not listed. Rule as the data show it: active = normalized growth mostly below about 0.91 (no sharp cut-off); inconclusive = no clear call, values can overlap the other calls; inactive = mostly above about 0.92. The list shows a part of the results. Some structures have more than one record in an assay (separate samples or runs), and their calls can disagree.

Experiment: chemical genetic growth profiling, strain panel (AID 1159580);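 also: tested at 20 µM; growth read once vehicle control cultures reached saturation at 30 °C; 1 = growth at the plate median or of vehicle wells; lower values mean less growth of the strain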
Settings: growth OD

Measured: normalized growth

O=c1cc(-c2ccccc2)oc2cc(O)cc(O)c12
0.957 (inactive) and 0.875 (active): S. cerevisiae deletion strains, locus YOR070C, strain gyp1, stronger effect = lower value
0.94 (inactive) and 0.912 (active): S. cerevisiae deletion strains, locus YKR026C, strain gcn3, stronger effect = lower value
0.912 (inactive) and 0.807 (active): S. cerevisiae deletion strains, locus YOR083W, strain WHI5, stronger effect = lower value
0.943 (inactive) and 0.912 (active): S. cerevisiae deletion strains, locus YKR091W, strain srl3, stronger effect = lower value
0.924 (inactive) and 0.838 (active): S. cerevisiae deletion strains, locus YLR258W, strain gsy2, stronger effect = lower value
0.97 (inactive) and 0.818 (active): S. cerevisiae deletion strains, locus YNL248C, strain rpa49, stronger effect = lower value
0.882 (inactive) and 0.838 (active): S. cerevisiae deletion strains, locus YLR357W, strain rsc2, stronger effect = lower value
0.915 (inactive) and 0.802 (active): S. cerevisiae deletion strains, locus YOR106W, strain vam3, stronger effect = lower value
active: S. cerevisiae deletion strains, locus YKL009W, strain mrt4, stronger effect = lower value 0.667 | S. cerevisiae deletion strains, locus YKL085W, strain MDH1 (second series), stronger effect = lower value 0.888 | S. cerevisiae deletion strains, locus YKL085W, strain MDH1, stronger effect = lower value 0.888 | S. cerevisiae deletion strains, locus YKR001C, strain vps1, stronger effect = lower value 0.813 | S. cerevisiae deletion strains, locus YLR113W, strain HOG1, stronger effect = lower value 0.831 | S. cerevisiae deletion strains, locus YLR262C, strain YPT6 (second series), stronger effect = lower value 0.677 and 0.514 | S. cerevisiae deletion strains, locus YLR268W, strain sec22, stronger effect = lower value 0.837 | S. cerevisiae deletion strains, locus YLR320W, strain mms22, stronger effect = lower value 0.837 and 0.73 | S. cerevisiae deletion strains, locus YLR418C, strain cdc73, stronger effect = lower value 0.761 | S. cerevisiae deletion strains, locus YML032C, strain rad52, stronger effect = lower value 0.87 | S. cerevisiae deletion strains, locus YMR058W, strain fet3, stronger effect = lower value 0.893 and 0.653 | S. cerevisiae deletion strains, locus YMR205C, strain PFK2, stronger effect = lower value 0.87 and 0.693 | S. cerevisiae deletion strains, locus YMR307W, strain GAS1, stronger effect = lower value 0.551 | S. cerevisiae deletion strains, locus YNL071W, strain lat1, stronger effect = lower value 0.891 and 0.727 | S. cerevisiae deletion strains, locus YNL233W, strain BNI4, stronger effect = lower value 0.869 | S. cerevisiae deletion strains, locus YNL271C, strain bni1, stronger effect = lower value 0.904 | S. cerevisiae deletion strains, locus YNL298W, strain CLA4, stronger effect = lower value 0.893 | S. cerevisiae deletion strains, locus YNL307C, strain MCK1, stronger effect = lower value 0.834 | S. cerevisiae deletion strains, locus YOL147C, strain pex11, stronger effect = lower value 0.929 | S. cerevisiae deletion strains, locus YOR144C, strain elg1, stronger effect = lower value 0.932 | S. cerevisiae deletion strains, locus YOR184W, strain ser1, stronger effect = lower value 0.761 | S. cerevisiae deletion strains, locus YOR270C, strain vph1, stronger effect = lower value 0.746 and 0.518 | S. cerevisiae deletion strains, locus YPL051W, strain arl3, stronger effect = lower value 0.905 and 0.701 | S. cerevisiae deletion strains, locus YPR163C, strain tif3, stronger effect = lower value 0.883
0.926 (inactive) and 0.776 (active): S. cerevisiae deletion strains, locus YPL078C, strain atp4, stronger effect = lower value
0.943 (inactive) and 0.867 (active): S. cerevisiae deletion strains, locus YLR027C, strain aat2, stronger effect = lower value
0.936 (inactive) and 0.919 (active): S. cerevisiae deletion strains, locus YLL026W, stronger effect = lower value
0.944 (inactive) and 0.828 (active): S. cerevisiae deletion strains, locus YLR221C, strain rsa3, stronger effect = lower value
0.908 (inactive) and 0.809 (active): S. cerevisiae deletion strains, locus YKL160W, strain elf1, stronger effect = lower value
0.934 (inactive) and 0.871 (active): S. cerevisiae deletion strains, locus YMR231W, strain pep5, stronger effect = lower value
0.901 (inactive) and 0.85 (active): S. cerevisiae deletion strains, locus YOR290C, strain snf2, stronger effect = lower value
0.962 (inactive) and 0.886 (active): S. cerevisiae deletion strains, locus YPL240C, strain hsp82, stronger effect = lower value
0.946 (inactive) and 0.903 (active): S. cerevisiae deletion strains, locus YLR342W, strain FKS1, stronger effect = lower value
0.97 (inactive) and 0.877 (active): S. cerevisiae deletion strains, locus YNL322C, strain KRE1 (second series), stronger effect = lower value
0.946 (inactive) and 0.915 (active): S. cerevisiae deletion strains, locus YLL041C, strain sdh2, stronger effect = lower value
0.954 (inactive) and 0.871 (active): S. cerevisiae deletion strains, locus YNL209W, strain ssb2, stronger effect = lower value
inactive: S. cerevisiae deletion strains, locus YJR075W, strain HOC1, stronger effect = lower value 0.924 | S. cerevisiae deletion strains, locus YKL068W, stronger effect = lower value 0.943 | S. cerevisiae deletion strains, locus YKL190W, strain CNB1, stronger effect = lower value 0.941 | S. cerevisiae deletion strains, locus YLL001W, strain dnm1, stronger effect = lower value 0.94 and 0.905 | S. cerevisiae deletion strains, locus YLR039C, strain RIC1, stronger effect = lower value 0.715 | S. cerevisiae deletion strains, locus YLR058C, strain SHM2, stronger effect = lower value 0.965 | S. cerevisiae deletion strains, locus YLR102C, strain apc9, stronger effect = lower value 0.947 | S. cerevisiae deletion strains, locus YLR262C, strain YPT6, stronger effect = lower value 0.684 | S. cerevisiae deletion strains, locus YLR330W, strain CHS5, stronger effect = lower value 0.972 | S. cerevisiae deletion strains, locus YLR342W, strain FKS1 (second series), stronger effect = lower value 0.862 | S. cerevisiae deletion strains, locus YLR370C, strain arc18, stronger effect = lower value 0.958 and 0.933 | S. cerevisiae deletion strains, locus YLR371W, strain rom2, stronger effect = lower value 0.951 | S. cerevisiae deletion strains, locus YLR384C, strain iki3, stronger effect = lower value 0.938 and 0.931 | S. cerevisiae deletion strains, locus YML016C, strain PPZ1, stronger effect = lower value 0.985 | S. cerevisiae deletion strains, locus YML120C, strain ndi1, stronger effect = lower value 0.944 and 0.942 | S. cerevisiae deletion strains, locus YML124C, strain tub3, stronger effect = lower value 0.952 | S. cerevisiae deletion strains, locus YMR078C, strain ctf18, stronger effect = lower value 0.928 | S. cerevisiae deletion strains, locus YMR125W, strain sto1, stronger effect = lower value 0.929 and 0.907 | S. cerevisiae deletion strains, locus YMR129W, stronger effect = lower value 0.94 | S. cerevisiae deletion strains, locus YMR223W, strain ubp8, stronger effect = lower value 0.906 | S. cerevisiae deletion strains, locus YMR263W, strain SAP30, stronger effect = lower value 0.927 | S. cerevisiae deletion strains, locus YNL067W, strain RPL9B, stronger effect = lower value 0.898 | S. cerevisiae deletion strains, locus YNL128W, strain TEP1, stronger effect = lower value 0.972 | S. cerevisiae deletion strains, locus YNL153C, strain GIM3, stronger effect = lower value 0.931 | S. cerevisiae deletion strains, locus YNL183C, strain NPR1, stronger effect = lower value 0.894 | S. cerevisiae deletion strains, locus YNL250W, strain rad50, stronger effect = lower value 0.925 | S. cerevisiae deletion strains, locus YNL322C, strain KRE1, stronger effect = lower value 0.978 | S. cerevisiae deletion strains, locus YNR049C, strain mso1, stronger effect = lower value 0.966 and 0.944 | S. cerevisiae deletion strains, locus YNR052C, strain pop2, stronger effect = lower value 0.944 | S. cerevisiae deletion strains, locus YOL006C, strain TOP1, stronger effect = lower value 0.686 | S. cerevisiae deletion strains, locus YOL012C, strain htz1 0.62 | S. cerevisiae deletion strains, locus YOR001W, strain rrp6, stronger effect = lower value 0.941 and 0.903 | S. cerevisiae deletion strains, locus YOR061W, strain CKA2, stronger effect = lower value 0.98 | S. cerevisiae deletion strains, locus YOR069W, strain VPS5, stronger effect = lower value 0.988 | S. cerevisiae deletion strains, locus YOR080W, strain dia2, stronger effect = lower value 0.97 and 0.934 | S. cerevisiae deletion strains, locus YOR136W, strain idh2, stronger effect = lower value 0.968 | S. cerevisiae deletion strains, locus YOR231W, strain MKK1, stronger effect = lower value 0.905 | S. cerevisiae deletion strains, locus YOR265W, strain rbl2, stronger effect = lower value 0.947 and 1.01 | S. cerevisiae deletion strains, locus YOR316C, strain cot1, stronger effect = lower value 0.945 | S. cerevisiae deletion strains, locus YPL055C, strain LGE1, stronger effect = lower value 0.91 | S. cerevisiae deletion strains, locus YPL106C, strain sse1, stronger effect = lower value 0.911 and 0.879 | S. cerevisiae deletion strains, locus YPL241C, strain CIN2, stronger effect = lower value 0.985 | S. cerevisiae deletion strains, locus YPL256C, strain CLN2, stronger effect = lower value 0.891 | S. cerevisiae deletion strains, locus YPR119W, strain clb2, stronger effect = lower value 0.937 | S. cerevisiae deletion strains, locus YPR141C, strain kar3, stronger effect = lower value 0.942 | S. cerevisiae deletion strains, locus YPR167C, strain met16, stronger effect = lower value 0.947 | S. cerevisiae deletion strains, strain wtn01, stronger effect = lower value 0.912 | S. cerevisiae strains, strain wild type, stronger effect = lower value 0.956
